Calls of active or inactive are those of the source.
Assays:
[1] = test system: PRMT1 (protein arginine N-methyltransferase 1); experiment: small molecules binding arginine methyltransferase PRMT1 – biochemical, small-molecule microarray, 635 nm fluorescence, primary screen (AID 1088); settings: higher = more signal;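 also: binding of Prmt1 protein to compounds spotted on small-molecule microarray slides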
[2] = growth effects on S. cerevisiae YJM789 – YJM789 clinical isolate, OD600, 24 h, basal, primary screen (AID 1089); settings: higher = more signal, called active from +8 up or from −8 down;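 also: growth of clinical yeast isolate S. cerevisiae YJM 789 seeded 1000 cells per well; test concentration not given here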
[3] = S. pombe growth modifiers, basal conditions – strain 972, OD600, 24 h, no modulator, primary screen (AID 1090);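 also: basal condition with compound alone and no growth modifier present; test concentration not given here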; settings: S. pombe 972 growth, higher = more signal, called active from +8 up or from −8 down
[4] = budding yeast growth modifiers under rapamycin – strain BY4716, OD600, 96 h, primary screen (AID 1091); also: test concentration not given here; settings: S. cerevisiae BY4716 + rapamycin, higher = more signal, called active from +8 up or from −8 down
[5] = target: Torsin-1A-interacting protein 2 (Homo sapiens) (UniProt Q8NFQ8); experiment: small molecules binding lysate-expressed LULL1 – cell lysate, human LULL1 lysate, 635/667 nm fluorescence, primary screen (AID 1092); settings: small-molecule microarray, hLULL1 lysate binding, 635 nm fluorescence; higher = more signal;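 also: probe is lysate of COS7 cells overexpressing human LULL1; score merges per-feature 667 nm fluorescence with signal-to-noise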
[6] = optical density change of DRC41 E. coli – strain DRC41, OD650, 24 h, E. coli filamentation project, primary screen (AID 1093);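 also: MC1000 strain lacking acrAB efflux and sulA so SOS filamentation is blocked; test concentration not given here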; settings: E. coli DRC41 growth, higher = more signal, called active from +8 up or from −8 down
[7] = probe aLefty2 binding to arrayed compounds – biochemical, biotinylated probe, 635/667 nm fluorescence, primary screen (AID 1094); settings: small-molecule microarray, higher = more signal;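 also: score merges spot fluorescence near 667 nm with spot signal-to-noise ratio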
[8] = test system: Noggin (protein binding on small-molecule microarray); experiment: small molecules binding Noggin protein – biochemical, 635/667 nm fluorescence, primary screen (AID 1095); settings: 635 nm fluorescence, higher = more signal;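 also: score merges 667 nm feature fluorescence with signal to noise over triplicate slides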
[9] = target: Neurogenic locus notch homolog protein 3 (Homo sapiens) (UniProt Q9UM47); experiment: small molecules binding NOTCH3 protein – biochemical, 635/667 nm fluorescence, primary screen (AID 1096); settings: small-molecule microarray, 635 nm fluorescence, higher = more signal
[10] = probe aEGFR binding to arrayed compounds – biochemical, biotinylated probe, 635/667 nm fluorescence, primary screen (AID 1097); settings: small-molecule microarray, higher = more signal;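 also: probe is a biotinylated anti-EGFR antibody binding compounds printed on slides; score combines fluorescence near 667 nm and signal to noise of each spot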
[11] = test system: Plasmodium falciparum Sir2 (PF13_0152, Sir2A); experiment: Plasmodium falciparum Sir2A binding compounds – biochemical, small-molecule microarray, 635 nm fluorescence, primary screen (AID 1098); settings: fluorescence 635 nm, higher = more signal;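 also: score merges spot fluorescence intensity with its signal-to-noise ratio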
[12] = probe aDKK1 binding to arrayed compounds – biochemical, biotinylated probe, 635/667 nm fluorescence, primary screen (AID 1099); settings: small-molecule microarray, higher = more signal;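 also: score merges 667nm spot fluorescence with signal to noise across triplicate slides; reference of the scale not given here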
[13] = probe aCHRDL2 binding to arrayed compounds – biochemical, biotinylated probe, 635/667 nm fluorescence, primary screen (AID 1100); settings: small-molecule microarray, higher = more signal
[14] = change in splice reporter luminescence, either direction, cell-based, HEK293, spliceosome inhibition project, primary screen (AID 1101); settings: HEK293 splicing luciferase reporter, 24 h, higher = more signal, called active from +8 up or from −8 down;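 also: HEK293 cells carrying a splicing-competent luciferase reporter gene; test concentration not given here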
[15] = target: Fibroblast growth factor 10 (Homo sapiens) (UniProt O15520); experiment: compounds binding fibroblast growth factor 10 – biochemical, small-molecule microarray, 635 nm fluorescence, primary screen (AID 1102); settings: FGF10 binding, fluorescence 635 nm, higher = more signal
[16] = test system: glycogen synthase kinase-3 (GSK3A per assay name; protocol says GSK3B); experiment: compounds binding glycogen synthase kinase-3 – biochemical, small-molecule microarray, 635 nm fluorescence, GSK3A, primary screen (AID 1103); settings: fluorescence 635 nm, higher = more signal; also: the record names both GSK3A and GSK3B
[17] = target: Epidermal growth factor receptor (Homo sapiens) (UniProt P00533); experiment: compounds binding epidermal growth factor receptor – biochemical, small-molecule microarray, 635 nm fluorescence, primary screen (AID 1104); settings: EGFR binding, higher = more signal;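 also: score merges 667 nm emission intensity with spot signal to noise over triplicate slides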
[18] = target: Follistatin-related protein 3 (Homo sapiens) (UniProt O95633); experiment: compounds binding follistatin-related protein 3 – biochemical, small-molecule microarray, 635 nm fluorescence, primary screen (AID 1105); settings: FSTL3 binding, higher = more signal;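 also: score merges emission near 667 nm and signal to noise per printed spot across three slides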
[19] = target: Dickkopf-related protein 1 (Homo sapiens) (UniProt O94907); experiment: small molecules binding DKK1 protein – biochemical, small-molecule microarray, 635 nm fluorescence scan, primary screen (AID 1106); settings: higher = more signal;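 also: score merges emission near 667 nm with signal to noise over three replicate slides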
[20] = test system: Inhibin beta A chain (activin A); experiment: small molecules binding activin A – biochemical, small-molecule microarray, 635 nm fluorescence scan, primary screen (AID 1107); settings: INHBA, higher = more signal;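 also: mouse activin A protein probed at 4.33 µg/mL on printed slides; score merges bound-protein fluorescence near 667 nm with spot signal-to-noise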

Chain of Follistatin-related protein 3 (Homo sapiens) (O95633 whole entry, looked up): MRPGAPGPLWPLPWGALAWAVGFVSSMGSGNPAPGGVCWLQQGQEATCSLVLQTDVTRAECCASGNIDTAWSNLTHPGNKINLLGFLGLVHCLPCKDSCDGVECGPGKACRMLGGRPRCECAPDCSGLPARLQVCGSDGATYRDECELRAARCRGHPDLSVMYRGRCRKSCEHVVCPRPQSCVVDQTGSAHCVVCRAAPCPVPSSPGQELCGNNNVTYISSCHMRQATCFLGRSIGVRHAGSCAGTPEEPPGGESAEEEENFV
Chain of Neurogenic locus notch homolog protein 3 (Homo sapiens) (Q9UM47 whole entry, looked up): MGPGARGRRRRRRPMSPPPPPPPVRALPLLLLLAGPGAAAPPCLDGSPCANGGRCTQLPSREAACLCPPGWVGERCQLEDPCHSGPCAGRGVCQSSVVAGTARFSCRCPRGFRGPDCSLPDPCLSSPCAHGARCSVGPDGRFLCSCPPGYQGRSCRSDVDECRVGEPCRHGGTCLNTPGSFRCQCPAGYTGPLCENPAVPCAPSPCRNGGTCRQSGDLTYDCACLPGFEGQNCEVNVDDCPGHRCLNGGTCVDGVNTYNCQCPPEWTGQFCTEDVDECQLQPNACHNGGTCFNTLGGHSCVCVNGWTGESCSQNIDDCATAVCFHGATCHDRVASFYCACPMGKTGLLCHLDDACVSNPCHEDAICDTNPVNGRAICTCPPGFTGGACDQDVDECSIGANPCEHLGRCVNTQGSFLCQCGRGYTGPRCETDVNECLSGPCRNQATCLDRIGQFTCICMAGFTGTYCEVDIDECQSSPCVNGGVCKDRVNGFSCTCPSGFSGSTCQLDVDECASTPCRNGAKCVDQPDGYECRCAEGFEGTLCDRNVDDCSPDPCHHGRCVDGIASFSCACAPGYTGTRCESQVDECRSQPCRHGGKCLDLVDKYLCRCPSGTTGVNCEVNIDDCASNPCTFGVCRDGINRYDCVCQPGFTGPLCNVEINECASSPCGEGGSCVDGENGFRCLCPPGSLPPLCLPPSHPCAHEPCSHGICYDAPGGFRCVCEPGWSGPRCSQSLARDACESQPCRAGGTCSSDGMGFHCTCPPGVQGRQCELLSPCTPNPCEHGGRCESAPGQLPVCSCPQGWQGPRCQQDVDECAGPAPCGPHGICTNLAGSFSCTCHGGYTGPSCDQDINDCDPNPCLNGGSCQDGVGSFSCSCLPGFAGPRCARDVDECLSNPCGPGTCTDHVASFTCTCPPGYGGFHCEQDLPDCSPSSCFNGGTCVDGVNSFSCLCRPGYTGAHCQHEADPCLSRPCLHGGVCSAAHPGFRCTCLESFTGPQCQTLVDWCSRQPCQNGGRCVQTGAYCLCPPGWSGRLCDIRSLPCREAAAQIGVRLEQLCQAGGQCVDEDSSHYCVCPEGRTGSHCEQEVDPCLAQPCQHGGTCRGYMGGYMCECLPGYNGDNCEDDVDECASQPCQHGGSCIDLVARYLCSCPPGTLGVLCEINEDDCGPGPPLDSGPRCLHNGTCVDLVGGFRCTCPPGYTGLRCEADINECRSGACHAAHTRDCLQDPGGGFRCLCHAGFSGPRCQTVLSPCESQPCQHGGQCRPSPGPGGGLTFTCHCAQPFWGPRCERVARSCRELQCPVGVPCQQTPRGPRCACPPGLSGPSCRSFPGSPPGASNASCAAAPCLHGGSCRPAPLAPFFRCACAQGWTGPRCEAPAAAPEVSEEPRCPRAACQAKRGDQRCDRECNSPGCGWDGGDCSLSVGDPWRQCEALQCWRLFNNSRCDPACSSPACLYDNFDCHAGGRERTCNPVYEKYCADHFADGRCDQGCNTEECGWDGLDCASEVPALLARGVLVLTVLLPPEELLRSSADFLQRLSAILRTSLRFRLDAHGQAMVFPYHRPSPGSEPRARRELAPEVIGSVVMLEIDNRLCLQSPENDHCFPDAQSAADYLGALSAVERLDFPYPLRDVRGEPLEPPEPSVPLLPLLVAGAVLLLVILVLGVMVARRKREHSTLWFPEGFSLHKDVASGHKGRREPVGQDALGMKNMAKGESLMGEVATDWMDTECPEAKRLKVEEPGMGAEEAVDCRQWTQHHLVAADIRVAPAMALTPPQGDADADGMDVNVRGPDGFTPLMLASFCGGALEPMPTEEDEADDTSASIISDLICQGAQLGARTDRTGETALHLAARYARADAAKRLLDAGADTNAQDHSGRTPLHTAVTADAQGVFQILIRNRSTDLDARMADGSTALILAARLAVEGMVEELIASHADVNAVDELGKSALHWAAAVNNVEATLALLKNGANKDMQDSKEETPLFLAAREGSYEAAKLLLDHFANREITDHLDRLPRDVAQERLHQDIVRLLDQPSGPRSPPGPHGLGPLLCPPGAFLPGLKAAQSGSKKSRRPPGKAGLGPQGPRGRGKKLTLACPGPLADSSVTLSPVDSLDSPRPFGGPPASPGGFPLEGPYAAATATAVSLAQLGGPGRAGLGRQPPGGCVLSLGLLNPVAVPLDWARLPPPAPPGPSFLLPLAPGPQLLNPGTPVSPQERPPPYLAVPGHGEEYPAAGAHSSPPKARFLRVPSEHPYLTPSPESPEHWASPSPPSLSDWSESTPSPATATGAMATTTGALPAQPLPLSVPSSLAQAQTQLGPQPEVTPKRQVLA
Chain of Dickkopf-related protein 1 (Homo sapiens) (O94907 whole entry, looked up): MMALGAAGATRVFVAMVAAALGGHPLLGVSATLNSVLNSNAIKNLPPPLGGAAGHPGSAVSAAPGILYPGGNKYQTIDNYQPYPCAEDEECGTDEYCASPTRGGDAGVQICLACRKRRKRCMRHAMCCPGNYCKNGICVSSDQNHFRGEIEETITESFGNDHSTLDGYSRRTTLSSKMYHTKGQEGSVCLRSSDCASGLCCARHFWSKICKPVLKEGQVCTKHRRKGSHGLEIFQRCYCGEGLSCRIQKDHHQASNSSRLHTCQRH
Chain of Fibroblast growth factor 10 (Homo sapiens) (O15520 whole entry, looked up): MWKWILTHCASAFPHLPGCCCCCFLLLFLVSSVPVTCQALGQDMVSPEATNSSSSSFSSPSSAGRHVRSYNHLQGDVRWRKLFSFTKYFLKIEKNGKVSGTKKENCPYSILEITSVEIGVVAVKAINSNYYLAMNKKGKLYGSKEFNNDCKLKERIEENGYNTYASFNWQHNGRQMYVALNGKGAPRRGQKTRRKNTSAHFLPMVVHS
Chain of Torsin-1A-interacting protein 2 (Homo sapiens) (Q8NFQ8 whole entry, looked up): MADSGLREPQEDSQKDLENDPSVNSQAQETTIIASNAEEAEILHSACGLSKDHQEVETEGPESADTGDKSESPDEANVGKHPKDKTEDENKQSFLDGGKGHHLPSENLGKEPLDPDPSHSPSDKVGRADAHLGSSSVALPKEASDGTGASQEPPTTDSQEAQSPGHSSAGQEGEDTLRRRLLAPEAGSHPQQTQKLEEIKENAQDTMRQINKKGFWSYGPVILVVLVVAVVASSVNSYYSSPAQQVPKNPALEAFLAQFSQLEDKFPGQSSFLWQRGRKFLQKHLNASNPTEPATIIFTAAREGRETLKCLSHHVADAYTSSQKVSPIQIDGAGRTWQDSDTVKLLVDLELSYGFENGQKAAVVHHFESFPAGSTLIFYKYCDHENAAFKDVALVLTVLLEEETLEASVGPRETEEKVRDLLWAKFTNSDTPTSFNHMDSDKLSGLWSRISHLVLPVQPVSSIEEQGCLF
Chain of Epidermal growth factor receptor (Homo sapiens) (P00533 whole entry, looked up): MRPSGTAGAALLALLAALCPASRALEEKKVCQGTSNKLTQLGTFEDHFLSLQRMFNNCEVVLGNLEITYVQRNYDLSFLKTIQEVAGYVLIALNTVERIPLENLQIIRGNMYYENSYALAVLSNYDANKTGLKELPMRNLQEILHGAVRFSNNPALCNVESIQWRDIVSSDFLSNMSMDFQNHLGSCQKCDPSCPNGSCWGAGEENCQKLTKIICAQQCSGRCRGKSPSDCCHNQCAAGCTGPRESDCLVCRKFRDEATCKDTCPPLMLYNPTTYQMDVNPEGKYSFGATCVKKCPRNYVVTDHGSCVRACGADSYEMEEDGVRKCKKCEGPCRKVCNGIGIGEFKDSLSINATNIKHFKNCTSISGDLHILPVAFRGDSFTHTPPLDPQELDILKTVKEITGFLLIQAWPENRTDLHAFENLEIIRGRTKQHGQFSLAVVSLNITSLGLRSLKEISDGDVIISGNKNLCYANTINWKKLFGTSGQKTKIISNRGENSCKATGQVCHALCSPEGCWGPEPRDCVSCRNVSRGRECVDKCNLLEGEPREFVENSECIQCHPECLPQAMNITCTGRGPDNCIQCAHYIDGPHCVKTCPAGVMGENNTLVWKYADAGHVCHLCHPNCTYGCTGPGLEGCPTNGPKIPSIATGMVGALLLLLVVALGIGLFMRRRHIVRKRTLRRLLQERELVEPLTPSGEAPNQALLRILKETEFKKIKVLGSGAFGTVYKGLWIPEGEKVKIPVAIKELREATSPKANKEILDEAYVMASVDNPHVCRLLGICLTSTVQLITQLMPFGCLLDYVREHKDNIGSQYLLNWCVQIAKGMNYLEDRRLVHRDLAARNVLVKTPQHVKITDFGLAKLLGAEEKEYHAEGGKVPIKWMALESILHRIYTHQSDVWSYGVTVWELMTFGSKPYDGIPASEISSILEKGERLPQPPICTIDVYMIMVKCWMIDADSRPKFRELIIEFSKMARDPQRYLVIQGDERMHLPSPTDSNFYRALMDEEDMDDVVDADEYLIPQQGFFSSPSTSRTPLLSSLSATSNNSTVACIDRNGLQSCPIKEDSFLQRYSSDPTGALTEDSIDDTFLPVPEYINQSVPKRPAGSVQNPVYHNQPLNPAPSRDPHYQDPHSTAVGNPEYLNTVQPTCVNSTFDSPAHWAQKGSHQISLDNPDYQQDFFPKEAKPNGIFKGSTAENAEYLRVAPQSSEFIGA

| SMILES | composite z-score [1] | z-score [2] | z-score [3] | z-score [4] | composite z-score [5] | z-score [6] | composite z-score [7] | composite z-score [8] | composite z-score [9] | composite z-score [10] | composite z-score [11] | composite z-score [12] | composite z-score [13] | z-score [14] | composite z-score [15] | composite z-score [16] | composite z-score [17] | composite z-score [18] | composite z-score [19] | composite z-score [20] |
| --- | --- | --- | --- | --- | --- | --- | --- | --- | --- | --- | --- | --- | --- | --- | --- | --- | --- | --- | --- | --- |
| COCCOC(=O)N1C(=O)[C@@]2(c3cc(C#CCNC(N)=O)ccc31)[C@H](C(N)=O)[C@H]1C(=O)O[C@H](c3ccccc3)[C@H](c3ccccc3)N1[C@@H]2c1ccccc1OCCO | 1.47 | 1 (inactive) | 0.346 (inactive) | 1.91 (inactive) | 2.07 | -0.658 (inactive) | 0.0389 | 0.506 | 1.08 | -0.071 | 1.16 | 0.0377 | 0.803 | 0.565 (inactive) | 1.07 | 0.782 | 0.302 | 1.31 | 0.78 | 1.11 |
| [N-]=[N+]=NCc1ccccc1[C@@H]1OC(c2ccc(OCCCO)cc2)=N[C@]1(CCS(=O)(=O)c1ccccc1)C(=O)O | 0.627 | 0.302 (inactive) | 0.76 (inactive) | 0.248 (inactive) | 3.31 | 0.177 (inactive) | 0.17 | -0.823 | 0.123 | -0.0535 | 0.654 | 0.79 | 0.95 | -0.551 (inactive) | 0.559 | -0.0623 | -0.231 | -0.337 | -0.713 | 1 |
| O=C1OCCC=C[C@H]2OC34C=CCN(Cn5nnc6ccccc65)C(=O)[C@H]3N(CCCO)C(=O)[C@@H]4C12 (stereo not given in full) | -1.72 | 0.0799 (inactive) | -0.973 (inactive) | -0.342 (inactive) | -1.7 | 1.81 (inactive) | -0.209 | -0.677 | -0.99 | -0.264 | -0.783 | -0.264 | 0.0963 | -1.05 (inactive) | -0.583 | -0.789 | -0.72 | -1.46 | -0.454 | 0.148 |
| COC(=O)C1=CC(CCCO)=CC(c2cccs2)N(Cc2cccc(OC(F)(F)F)c2)C=C1C(=O)OC (stereo not given) | 1.57 | -1.07 (inactive) | -1.2 (inactive) | -1.45 (inactive) | 3.28 | 0.313 (inactive) | 0.0922 | 0.143 | 1.04 | 0.679 | 0.0898 | 0.524 | 0.574 | 0.955 (inactive) | 0.67 | 1.09 | 0.179 | 0.989 | -0.149 | 1.09 |
| CCCC[C@@H](O)C1=C(COC)C[C@H]2C(=O)N(C)C(=O)[C@H]2[C@H]1CO | 0.0449 | -2.33 (inactive) | -1.77 (inactive) | -1.21 (inactive) | -0.419 | 1.1 (inactive) | -0.353 | 0.578 | -0.277 | -0.156 | 0.0237 | -0.491 | -0.532 | -0.857 (inactive) | 0.0965 | -0.0596 | -0.0915 | 0.344 | 0.339 | 0.581 |
| COCCOC(=O)N1C(=O)[C@@]2(c3cc(C#CC4=CCCCC4)ccc31)[C@H](c1ccccc1OCCO)N1[C@H](c3ccccc3)[C@H](c3ccccc3)OC(=O)[C@H]1[C@@H]2C(=O)NC[C@H](O)c1ccccc1 | 1.54 | 1.01 (inactive) | 0.785 (inactive) | 3.28 (inactive) | 2.54 | -0.314 (inactive) | -0.0671 | 1.45 | 1.07 | -0.0476 | 1.53 | 0.036 | -0.135 | -1.76 (inactive) | 1.19 | 1.3 | 0.741 | 1.42 | 0.752 | 0.755 |
| CC(C)C[C@@H]1NC(=O)[C@@H]2C[C@H](C(=O)NCCCCCCN)[C@H](c3cccc(OCCO)c3)N2C1=O | 1.53 | -0.148 (inactive) | -0.114 (inactive) | -0.502 (inactive) | 2.98 | 1.03 (inactive) | 0.235 | 0.993 | 1.12 | 0.0499 | 1.55 | 0.286 | 0.532 | 0.138 (inactive) | 1.13 | 0.712 | 0.0515 | 1.08 | 0.236 | 0.775 |
| CC(C)(C)OC(=O)COc1cccc(C(=O)CCN2CCOCC2)c1 | 1.34 | -0.728 (inactive) | -19.8 (active) | -2.13 (inactive) | 0.557 | 0.328 (inactive) | -0.126 | -0.0786 | -0.529 | -0.0815 | 0.213 | 0.684 | 0.929 | 0.849 (inactive) | -0.189 | 0.136 | -0.67 | -0.272 | -0.285 | 1.54 |
| CCOC(=O)C[C@H]1[C@H](OC(=O)c2cc3ccccc3oc2=O)[C@@H](NC(=O)c2ccc3ccccc3n2)c2cc(OCCCO)ccc2N1C(=O)Cc1ccc(OC)cc1 | 1.45 | -0.136 (inactive) | -0.163 (inactive) | -0.617 (inactive) | 1.33 | 0.397 (inactive) | -0.0391 | 0.638 | 1.16 | 0.104 | 0.915 | -0.207 | -0.427 | -0.362 (inactive) | 1.01 | 1.06 | 0.442 | 1.2 | 0.707 | 0.288 |
| COc1ccc([Si](C)(C)[C@@H]2[C@@H](CC(=O)N3Cc4ccccc4C[C@H]3CO)O[C@]3(C(=O)N(Cc4ccc(N5C(=O)c6cccc7cccc5c67)cc4)c4ccccc43)[C@H]2C)cc1 | 1.55 | -0.297 (inactive) | 0.389 (inactive) | 1.39 (inactive) | 1.74 | -0.465 (inactive) | 0.104 | 1.14 | 1.04 | 0.0717 | 0.68 | -0.0502 | -0.0445 | 1.54 (inactive) | 1.31 | 1.27 | 1.2 | 1.24 | 1.12 | 0.772 |

From PubChem BioAssay
